This is an account of results in PubChem BioAssay.

Active and inactive are the calls of the source.

Test [1] relates to Plasmodium falciparum Sir2 (PF13_0152, Sir2A). In words: Plasmodium falciparum Sir2A binding compounds – biochemical, small-molecule microarray, 635 nm fluorescence, primary screen (AID 1098).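 Further: score merges spot fluorescence intensity with its signal-to-noise ratio.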 To be noted: fluorescence 635 nm, higher = more signal.
Test [2] can be described thus: probe aDKK1 binding to arrayed compounds – biochemical, biotinylated probe, 635/667 nm fluorescence, primary screen (AID 1099).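 Further: score merges 667nm spot fluorescence with signal to noise across triplicate slides.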 To be noted: small-molecule microarray, higher = more signal.
Test [3] in a line: probe aCHRDL2 binding to arrayed compounds – biochemical, biotinylated probe, 635/667 nm fluorescence, primary screen (AID 1100). The conditions noted are these: small-molecule microarray, higher = more signal.
A short description of test [4]: change in splice reporter luminescence, either direction, cell-based, HEK293, spliceosome inhibition project, primary screen (AID 1101).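 Further: HEK293 cells carrying a splicing-competent luciferase reporter gene; test concentration not given here.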 The conditions noted are these: HEK293 splicing luciferase reporter, 24 h, higher = more signal, called active from +8 up or from −8 down.
Test [5] deals with Fibroblast growth factor 10 (Homo sapiens) (UniProt O15520). The experiment in a line: compounds binding fibroblast growth factor 10 – biochemical, small-molecule microarray, 635 nm fluorescence, primary screen (AID 1102). To be noted: FGF10 binding, fluorescence 635 nm, higher = more signal.
Test [6] relates to glycogen synthase kinase-3 (GSK3A per assay name; protocol says GSK3B). The experiment in a line: compounds binding glycogen synthase kinase-3 – biochemical, small-molecule microarray, 635 nm fluorescence, GSK3A, primary screen (AID 1103). Further: the record names both GSK3A and GSK3B. The conditions noted are these: fluorescence 635 nm, higher = more signal.
The target of test [7] is Epidermal growth factor receptor (Homo sapiens) (UniProt P00533). The experiment in a line: compounds binding epidermal growth factor receptor – biochemical, small-molecule microarray, 635 nm fluorescence, primary screen (AID 1104).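 Further: score merges 667 nm emission intensity with spot signal to noise over triplicate slides.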 The conditions noted are these: EGFR binding, higher = more signal.
The target in test [8] is Follistatin-related protein 3 (Homo sapiens) (UniProt O95633). In words: compounds binding follistatin-related protein 3 – biochemical, small-molecule microarray, 635 nm fluorescence, primary screen (AID 1105).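 Further: score merges emission near 667 nm and signal to noise per printed spot across three slides.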 To be noted: FSTL3 binding, higher = more signal.
For test [9], the target named is Dickkopf-related protein 1 (Homo sapiens) (UniProt O94907). In words: small molecules binding DKK1 protein – biochemical, small-molecule microarray, 635 nm fluorescence scan, primary screen (AID 1106).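 Further: score merges emission near 667 nm with signal to noise over three replicate slides.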 The conditions noted are these: higher = more signal.
Test [10] deals with Inhibin beta A chain (activin A). In words: small molecules binding activin A – biochemical, small-molecule microarray, 635 nm fluorescence scan, primary screen (AID 1107).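 Further: mouse activin A protein probed at 4.33 µg/mL on printed slides; score merges bound-protein fluorescence near 667 nm with spot signal-to-noise.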 To be noted: INHBA, higher = more signal.
In test [11] the test system is Human papillomavirus type 1a protein E7 (residues 44-93). The experiment in a line: small molecules binding HPV E7 44-93 – biochemical, small-molecule microarray, residues 44-93, 635 nm fluorescence, primary screen (AID 1108).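 Further: E7 fragment applied at 1 µg/mL in TBST for 1 h at 4 C; score combines spot fluorescence with its signal to noise ratio.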 To be noted: fluorescence 635 nm, higher = more signal.
Test [12] in a line: hepatitis C replication reporter changes, two-sided – Huh7 cells, luciferase reporter, HCV replication inhibitor project, primary screen (AID 1109).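 Further: huh7 hepatoma cells harbouring a luciferase neomycin HCV replicon reporter; luciferase luminescence as measure of HCV replicon replication; test concentration not given here.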 To be noted: Huh7 HCV replicon luciferase reporter, 48 h; higher = more signal. (In a reporter assay the amount or activity of a reporter protein is the signal.)
The target in test [13] is Left-right determination factor 2 (Homo sapiens) (UniProt O00292). The experiment in a line: small molecules binding LEFTY2 protein – biochemical, small-molecule microarray, 635 nm fluorescence scan, primary screen (AID 1110). To be noted: higher = more signal.
The target in test [14] is Calmodulin-1 (Homo sapiens) (UniProt P0DP23). The experiment in a line: small molecules binding calmodulin-1 with EGTA – biochemical, small-molecule microarray, Cy5-labelled CALM1, profiling panel (AID 1111).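 Further: labelled calmodulin applied in Tris saline Tween buffer holding calcium plus EGTA and DTT.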 To be noted: Cy5-CALM1 binding fluorescence, higher = more signal.
The target is the same in test [15]. In words: small molecules binding Ca-loaded calmodulin-1 – biochemical, small-molecule microarray, Cy5-labelled CALM1, plus calcium, artefact control for SMM control-protein annotation, profiling panel (AID 1112).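 Further: score merges spot fluorescence with signal to noise from triplicate slides.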 To be noted: Cy5-CALM1 binding fluorescence, higher = more signal.
The nature of test [16]: probe aWnt5a binding to arrayed compounds – biochemical, biotinylated probe, 635/667 nm fluorescence, primary screen (AID 1113).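 Further: score merges 667 nm fluorescence intensity with signal-to-noise per printed feature.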 To be noted: small-molecule microarray, higher = more signal.
Test [17] can be described thus: probe aShh binding to arrayed compounds – biochemical, biotinylated probe, 635/667 nm fluorescence, primary screen (AID 1114).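 Further: probe is biotin-labelled aShh protein from a stem cell growth factor screen; measures binding of labelled protein to compounds printed on the slide; score merges feature fluorescence at 667 nm with signal-to-noise.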 The conditions noted are these: small-molecule microarray, higher = more signal.
Test [18] can be described thus: probe aNog binding to arrayed compounds – biochemical, biotinylated probe, 635/667 nm fluorescence, primary screen (AID 1115).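 Further: probe is biotinylated aNog protein used at 0.15 µg/mL for 1 h at 4 C; z-score combines 667 nm fluorescence of each spot with its signal to noise.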 The conditions noted are these: small-molecule microarray, higher = more signal.
For test [19], the target named is Torsin-1A-interacting protein 1 (Homo sapiens) (UniProt Q5JTV8). The experiment in a line: compound microarray binding of lysate hLAP1 – cell lysate, small-molecule microarray, COS7 lysate, 635/667 nm fluorescence, primary screen (AID 1116). To be noted: 635 nm fluorescence, higher = more signal.
The target in test [20] is Alpha-bungarotoxin (Bungarus multicinctus) (UniProt P60615). The experiment in a line: compounds binding labelled alpha-BTX control protein – biochemical, small-molecule microarray, Alexa647 label, 635/667 nm fluorescence, artefact control for SMM control protein annotation, profiling panel (AID 1117). To be noted: alpha-BTX-A647 binding fluorescence, higher = more signal.
Alpha-bungarotoxin (Bungarus multicinctus), sequence (P60615 whole entry, looked up): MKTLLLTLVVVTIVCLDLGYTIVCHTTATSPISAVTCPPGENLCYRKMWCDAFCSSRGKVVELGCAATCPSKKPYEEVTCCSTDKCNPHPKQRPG

Follistatin-related protein 3 (Homo sapiens), sequence (O95633 whole entry, looked up): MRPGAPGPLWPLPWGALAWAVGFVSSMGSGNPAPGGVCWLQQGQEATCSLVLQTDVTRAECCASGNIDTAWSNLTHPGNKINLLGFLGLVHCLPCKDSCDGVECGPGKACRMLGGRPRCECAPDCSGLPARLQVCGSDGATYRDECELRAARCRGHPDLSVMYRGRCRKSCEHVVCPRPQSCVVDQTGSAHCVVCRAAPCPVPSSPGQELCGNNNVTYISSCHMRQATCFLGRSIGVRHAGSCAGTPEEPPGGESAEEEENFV
Torsin-1A-interacting protein 1 (Homo sapiens), sequence (Q5JTV8 whole entry, looked up): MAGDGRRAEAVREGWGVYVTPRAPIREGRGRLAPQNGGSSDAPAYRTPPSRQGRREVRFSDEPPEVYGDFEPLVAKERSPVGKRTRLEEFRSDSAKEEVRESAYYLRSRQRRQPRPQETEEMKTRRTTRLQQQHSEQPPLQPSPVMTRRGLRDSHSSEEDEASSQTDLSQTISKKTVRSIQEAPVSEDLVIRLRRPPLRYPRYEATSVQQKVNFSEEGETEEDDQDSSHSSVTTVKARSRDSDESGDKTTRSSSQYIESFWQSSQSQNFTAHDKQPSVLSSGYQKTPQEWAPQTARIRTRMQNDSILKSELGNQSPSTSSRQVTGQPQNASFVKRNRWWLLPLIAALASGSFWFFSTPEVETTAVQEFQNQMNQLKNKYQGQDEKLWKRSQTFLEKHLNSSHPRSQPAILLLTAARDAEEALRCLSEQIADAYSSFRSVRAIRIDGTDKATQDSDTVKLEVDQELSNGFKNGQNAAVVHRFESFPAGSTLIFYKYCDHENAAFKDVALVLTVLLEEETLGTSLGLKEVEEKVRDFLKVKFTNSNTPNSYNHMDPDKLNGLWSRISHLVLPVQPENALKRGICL
Dickkopf-related protein 1 (Homo sapiens), sequence (O94907 whole entry, looked up): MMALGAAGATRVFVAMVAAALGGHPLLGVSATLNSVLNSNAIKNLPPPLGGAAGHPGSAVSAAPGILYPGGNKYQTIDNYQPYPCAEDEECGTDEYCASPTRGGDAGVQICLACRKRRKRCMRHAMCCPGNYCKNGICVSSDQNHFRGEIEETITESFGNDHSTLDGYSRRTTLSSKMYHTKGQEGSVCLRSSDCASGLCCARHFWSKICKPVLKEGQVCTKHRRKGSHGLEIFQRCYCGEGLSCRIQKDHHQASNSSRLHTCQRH
Epidermal growth factor receptor (Homo sapiens), sequence (P00533 whole entry, looked up): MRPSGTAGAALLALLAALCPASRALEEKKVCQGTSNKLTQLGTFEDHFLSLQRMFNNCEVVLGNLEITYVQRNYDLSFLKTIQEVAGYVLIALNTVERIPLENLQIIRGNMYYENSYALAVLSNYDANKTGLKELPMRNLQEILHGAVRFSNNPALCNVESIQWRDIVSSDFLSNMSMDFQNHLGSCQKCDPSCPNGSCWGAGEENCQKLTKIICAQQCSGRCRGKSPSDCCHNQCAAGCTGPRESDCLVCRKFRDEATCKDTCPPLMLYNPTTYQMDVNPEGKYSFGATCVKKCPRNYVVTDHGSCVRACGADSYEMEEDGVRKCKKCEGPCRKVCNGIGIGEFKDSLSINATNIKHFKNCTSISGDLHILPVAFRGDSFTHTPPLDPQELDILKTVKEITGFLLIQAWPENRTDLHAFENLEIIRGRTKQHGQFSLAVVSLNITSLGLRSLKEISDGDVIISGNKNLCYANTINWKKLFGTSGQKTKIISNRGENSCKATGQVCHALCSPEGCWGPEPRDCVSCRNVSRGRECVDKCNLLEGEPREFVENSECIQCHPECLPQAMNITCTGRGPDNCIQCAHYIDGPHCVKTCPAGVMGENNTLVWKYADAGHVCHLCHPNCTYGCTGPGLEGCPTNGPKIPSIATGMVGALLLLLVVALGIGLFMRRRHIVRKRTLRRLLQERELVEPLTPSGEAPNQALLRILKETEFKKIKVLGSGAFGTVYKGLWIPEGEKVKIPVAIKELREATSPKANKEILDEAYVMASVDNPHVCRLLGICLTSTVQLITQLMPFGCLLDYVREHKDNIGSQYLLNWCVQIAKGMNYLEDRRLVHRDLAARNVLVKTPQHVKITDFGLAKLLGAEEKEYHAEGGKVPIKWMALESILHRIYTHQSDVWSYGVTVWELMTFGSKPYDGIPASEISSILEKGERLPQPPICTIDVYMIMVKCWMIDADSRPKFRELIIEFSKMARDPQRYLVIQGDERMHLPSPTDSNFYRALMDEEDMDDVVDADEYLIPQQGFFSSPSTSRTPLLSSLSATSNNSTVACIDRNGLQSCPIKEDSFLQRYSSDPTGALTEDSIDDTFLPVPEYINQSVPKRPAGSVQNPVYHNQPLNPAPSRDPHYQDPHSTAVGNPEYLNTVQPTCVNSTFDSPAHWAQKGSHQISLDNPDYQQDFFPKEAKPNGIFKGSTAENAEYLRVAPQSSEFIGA
Fibroblast growth factor 10 (Homo sapiens), sequence (O15520 whole entry, looked up): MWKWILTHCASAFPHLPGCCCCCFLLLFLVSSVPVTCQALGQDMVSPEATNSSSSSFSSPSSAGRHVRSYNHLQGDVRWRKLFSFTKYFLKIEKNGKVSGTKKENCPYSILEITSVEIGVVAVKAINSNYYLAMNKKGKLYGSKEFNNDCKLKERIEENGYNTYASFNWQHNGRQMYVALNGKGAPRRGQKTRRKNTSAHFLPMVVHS
Left-right determination factor 2 (Homo sapiens), sequence (O00292 whole entry, looked up): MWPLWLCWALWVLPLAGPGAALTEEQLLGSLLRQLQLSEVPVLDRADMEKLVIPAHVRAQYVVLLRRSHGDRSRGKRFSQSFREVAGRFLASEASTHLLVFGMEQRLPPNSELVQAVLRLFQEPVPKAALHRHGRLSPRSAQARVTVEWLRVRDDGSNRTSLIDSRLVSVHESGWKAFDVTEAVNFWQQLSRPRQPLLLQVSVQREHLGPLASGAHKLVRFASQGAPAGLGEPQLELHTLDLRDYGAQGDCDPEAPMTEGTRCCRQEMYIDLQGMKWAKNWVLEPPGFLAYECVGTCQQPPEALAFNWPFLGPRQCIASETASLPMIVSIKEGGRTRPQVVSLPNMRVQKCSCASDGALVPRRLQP

For the compound `C[C@@H]1NC(=O)[C@@]23C(=O)N[C@@H](Cc4ccccc4)C2[C@H](C)[C@@]2(C)O[C@H]2C3/C=C/C/C=C\CNC(=O)[C@@H]2CCCN2C1=O` (stereo not given in full), the composite z-score in test [1] is 0.685; in test [2], -0.33; in test [3] it was -0.339; in [5] it was 0.0528; in test [6], -0.438; in test [7], -0.0154. Further, the composite z-score is -0.165 in test [8]; 0.0077 in test [9]; 1.35 in [10]; -0.496 in test [11]; -0.301 in test [13]; -0.535 in [14]. The composite z-score in [15] is -0.556; in test [16], -0.196; in test [17] it was -0.0553; in test [18] it was -0.122; in test [19] it was -0.313; in [20], -0.123. The z-score was -0.0139 (inactive) in [4] and 0.606 in test [12].
Take `COCCOC(=O)N1C(=O)[C@@]2(c3cc(C#CC4=CCCCC4)ccc31)[C@H](c1ccc(OCCO)cc1)N1[C@H](c3ccccc3)[C@H](c3ccccc3)OC(=O)[C@H]1[C@@H]2C(=O)N1CCN(c2ncccn2)CC1`: the composite z-score was 0.28 in test [1]; 0.0367 in [2]; 0.262 in test [3]; 1.34 in [5]; 1.3 in test [6]; 0.494 in test [7]. Besides, the composite z-score in test [8] is 0.866; in test [9], 0.605; in test [10] it was 0.783; in [11], 1.05; in test [13], 0.671; in [14], 0.623. The composite z-score in test [15] was 0.189; in test [16] it was -0.034; in test [17], -0.0146; in test [18], 0.759; in test [19], 0.835; in test [20] it was 0.418. The z-score in test [4] is 0.515 (inactive); in test [12], -0.807.
Take `C=C(COC)/C(=C/C[C@H](OC(C)=O)c1ccc(OCCO)cc1)c1cc(C(=O)OC)ccc1OC`: the composite z-score is 1.38 in [1]; 0.0841 in test [2]; -0.24 in test [3]; 1.48 in test [5]; 0.416 in [6]; 0.148 in [7]. Further, the composite z-score in test [8] is 0.924; in test [9], 0.468; in test [10], 0.72; in test [11], 0.697; in [13], 0.695; in test [14], -0.24. Further, the composite z-score was -0.845 in test [15]; -0.0792 in test [16]; -0.169 in [17]; 0.449 in test [18]; 2.13 in [19]; 0.0079 in test [20]. Moreover, the z-score in [4] was -0.195 (inactive); in test [12], -1.13.
Regarding `COc1cc2c(cc1OC)CN(C(=O)[C@@H]1[C@H]3C(=O)O[C@H](c4ccccc4)[C@H](c4ccccc4)N3[C@H](c3ccc(OCCO)cc3)[C@@]13C(=O)Nc1ccc(C#CC4(O)CCCCCC4)cc13)CC2`, the composite z-score in test [1] is 1.21; in test [2] it was 0.7; in test [3], -0.386; in [5] it was 1.47; in [6], 1.3; in test [7], 0.741. Besides, the composite z-score in test [8] worked out at 1.11; in [9], 0.698; in [10] it was 0.282; in [11] it was 1.34; in test [13] it was 0.866; in test [14] it was 1.52. In addition, the composite z-score in test [15] is -0.225; in [16], 0.0596; in [17], 0.0985; in test [18], -0.111; in test [19], 1.37; in test [20], 1.69. Besides, the z-score in test [4] was -1.38 (inactive); in test [12] it was -1.34.
Take `C=CC[C@]1(C(=O)O)COC(c2ccc(OCCCO)cc2)=N1`: the composite z-score is 1.58 in test [1]; -0.133 in test [2]; 0.568 in test [3]; -0.0346 in test [5]; 0.156 in [6]; 0.0943 in [7]. For the same compound, the composite z-score in test [8] was 0.406; in [9], 0.117; in test [10] it was 0.888; in test [11], 0.549; in [13], 0.268; in test [14], 0.0295. The composite z-score in [15] is 0.47; in [16], -0.0203; in [17] it was -0.138; in test [18], -0.419; in test [19] it was -0.0942; in test [20], 0.291. Also, the z-score in [4] was -0.565 (inactive); in test [12], 0.183.
For `COc1cc2c(cc1OC)CN(C(=O)[C@@H]1[C@H]3C(=O)O[C@H](c4ccccc4)[C@H](c4ccccc4)N3[C@H](c3ccc(OCCO)cc3)[C@@]13C(=O)Nc1ccccc13)CC2`, the composite z-score was 1.41 in [1]; 0.0269 in [2]; 0.0159 in test [3]; 1.4 in test [5]; 1.17 in [6]; 0.399 in test [7]. Besides, the composite z-score in [8] was 1.07; in test [9], 0.343; in test [10], 0.508; in [11] it was 1.44; in test [13] it was 0.351; in test [14] it was 1.04. In addition, the composite z-score in test [15] is 0.0568; in [16], 0.133; in [17] it was 0.0328; in test [18] it was -0.592; in test [19], 1.14; in test [20] it was 1.91. In addition, the figures for the z-score in test [4] and in test [12] were 0.576 (inactive) and -1.68, respectively.
